Values without a mark were called inactive. The rule behind the calls is not given here.
Test system: Imidazoline I2
Test: selectivity profile across receptors and CYP450s – biochemical, Ricerca HitProfilingScreen, CYP450, set 2, selectivity assay for S1P4 agonist project, profiling panel (AID 540332)
Settings: Central; at 30 µM; hits give high values

## COCCN=C1S/C(=C\c2cc(C)n(-c3ccc(F)cc3F)c2C)C(=O)N1C
  inhibition: 2%

From PubChem BioAssay AID540332 (The Scripps Research Institute Molecular Screening Center, 2011)
